Measurements taken from PubChem BioAssay (NCI).
This is part of a sample that, as a whole, favours compounds with a hit. Of some 79,000 tested, about 15% had one in any assay. Cut-off read from the data, not from the text of the source: active = growth inhibition above about 70%; inactive = the rest.

Experiments:
[1] = NCI Yeast Anticancer Drug Screen. Data for the rad50 strain (AID 155);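 note: 0% = growth of vehicle-only cultures of the same strain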; settings: S. cerevisiae rad50 strain growth inhibition; at 50.0 µM; hits give high values
Method in brief: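 Growth of the mutant yeast was measured after compound exposure and referenced to vehicle-treated cultures.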

[2] = NCI Yeast Anticancer Drug Screen. Data for the mec2-1 strain (AID 157); settings: S. cerevisiae mec2-1 strain, at 50.0 µM, hits give high values
Method in brief: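 Vehicle-treated cultures served as reference for growth inhibition of compound-exposed mec2-1 yeast.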

[3] = NCI Yeast Anticancer Drug Screen. Data for the sgs1 mgt1 strain (AID 161);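 note: 0% = growth of cultures given vehicle only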; settings: S. cerevisiae sgs1 mgt1 strain, at 50.0 µM, hits give high values
Method in brief: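 Read-out: growth inhibition vs vehicle controls. Cells: mutant yeast strain deficient in DNA damage repair.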

[4] = NCI Yeast Anticancer Drug Screen. Data for the cln2 rad14 strain (AID 165);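 note: 0% = growth equal to vehicle treated cultures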; settings: S. cerevisiae cln2 rad14 strain, at 50.0 µM, hits give high values
Method in brief: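 Each compound was tested on cln2 rad14 yeast. Inhibition of growth was calculated against vehicle-exposed controls.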

[5] = NCI Yeast Anticancer Drug Screen. Data for the bub3 strain (AID 167); settings: S. cerevisiae bub3 mutant strain, at 50.0 µM, hits give high values
Method in brief: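 Whole-cell yeast assay. The mutant strain was incubated with compounds, and growth inhibition was determined by comparison with vehicle-treated cells.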

[6] = NCI Yeast Anticancer Drug Screen. Data for the mlh1 rad18 strain (AID 175); settings: S. cerevisiae mlh1 rad18 strain growth inhibition; at 50.0 µM; hits give high values
Method in brief: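 Vehicle-treated cultures served as the reference for growth inhibition in a yeast strain carrying DNA damage repair alterations exposed to each compound.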

Measured: growth inhibition

CCOC(=O)Nc1ccc2c(c1Cl)C(=O)c1ccccc1C2=O
inactive: [1] -6.85% | [2] -18.1% | [3] -0.2% | [4] 5.65% | [5] 14.3% | [6] -15.6%

NC(=O)/C=C1\NC(=O)CS1
inactive: [1] 0.05% | [2] 7.7% | [3] 1% | [4] -31.1% | [5] -4.55% | [6] 4.2%

CCCCCCCSSCCCCCCC
inactive: [1] -9.85% | [2] -26.1% | [3] -3.55% | [4] 11.9% | [5] -16% | [6] -0.4%

N#CC(/C(=N/NC(N)=S)C(=O)Nc1cccc(Cl)c1)c1ccccc1 (stereo not given)
inactive: [1] -23.9% | [2] 13.8% | [3] 10.4% | [4] 18.3% | [5] 12.9% | [6] 31.2%

O=C1C=C(O)C(=C/C=C/C=C/c2c(O)cc(O)cc2O)C(O)=C1
inactive: [1] -12.4% | [2] -13.6% | [3] -2.65% | [4] 10.2% | [5] 6.65% | [6] -5.7%

NC(=O)C(CCCCNc1c(C(=O)O)cc([N+](=O)[O-])cc1[N+](=O)[O-])NC(=O)c1ccccc1 (stereo not given)
inactive: [1] 14.4% | [2] -6.05% | [3] -19.1% | [4] -7.95% | [5] -2% | [6] 28.8%

C=C(C)[N+]([O-])=NC
inactive: [1] -6.75% | [2] 3.5% | [3] -2.8% | [4] 30.1% | [5] -10.8% | [6] 0.75%

O=C1CCCCc2cccc(O)c21
inactive: [1] 2% | [2] -3.85% | [3] -1.95% | [4] 24.3% | [5] 2.4% | [6] 2.1%

CCOC(=O)C1CC(=O)NC(N)=N1 (stereo not given)
inactive: [1] -12.6% | [2] -29.4% | [3] -13.6% | [4] -7.95% | [5] -8.2% | [6] -14.2%

Nc1nc(N)c(-c2ccc(Cl)cc2)c(CCC(=O)Nc2cccc(C(F)(F)F)c2)n1
inactive: [1] -25.2% | [2] -3.55% | [3] -30% | [4] -0.25% | [5] -17.1% | [6] -21.1%

CC1(C)C2CCC(OC(=O)c3ccc([N+](=O)[O-])cc3)C1C2 (stereo not given)
inactive: [1] 7.25% | [2] -5.15% | [3] 3.5% | [4] -8.1% | [5] 9.95% | [6] -20.8%

O=C(CNC(=O)C(CSC(c1ccccc1)(c1ccccc1)c1ccccc1)NC(=O)OCc1ccccc1)OCc1ccccc1[N+](=O)[O-] (stereo not given)
inactive: [1] 4.9% | [2] 8.85% | [3] -4.15% | [4] -7.95% | [5] -7.05% | [6] 20.1%

COc1ccc(OC)c(C#N)c1C#N (tested in a mixture with another compound)
inactive: [1] -25.1% | [2] 5.9% | [3] -0.15% | [4] -41.5% | [5] -3.35% | [6] -6.75%

NNC1=Nc2ccc(Cl)cc2C(=S)N2CSCC12 (stereo not given)
inactive: [1] -1.05% | [2] -3.1% | [3] -11.7% | [4] -11.8% | [5] -8.95% | [6] 9.25%

COC(=O)c1c(-c2ccccc2)cn(C)c1C
inactive: [1] 16.9% | [2] 9.95% | [3] 12.8% | [4] 5.75% | [5] 6.6% | [6] -6.4%

CCSC(SCC)[C@H](NC(C)=O)[C@@H](O)[C@H](O)[C@H](O)CO
inactive: [1] -6.8% | [2] -12.2% | [3] -8.85% | [4] 0.1% | [5] 2.85% | [6] -12.3%

CC(C)n1nnnc1-c1ccccc1
inactive: [1] -6.45% | [2] -8.5% | [3] 2% | [4] -15.9% | [5] -3.1% | [6] 1.15%

N#CC1=C(c2ccccc2)C(=C2Nc3ccccc3N2)C2S/C(=C\c3ccccc3)C(=O)N2C1=N (stereo not given)
inactive: [1] 21.2% | [2] -12.3% | [3] 10.4% | [4] -31.1% | [5] 4.45% | [6] 26.8%

CCCCCC(C#N)CCC(C)=O (stereo not given)
inactive: [1] -6.7% | [2] -9.15% | [3] -9.3% | [4] -6.2% | [5] -0.95% | [6] -10%

CC(=O)/C=C\c1cc(C)ccc1O
inactive: [1] 27.3% | [2] 22.1% | [3] 9.3% | [4] -35.7% | [5] 8.25% | [6] 12.6%
